# ATXN2 expr inh – reduces ATXN2 reporter expression in HEK-293 cells | Potency, µM (series often up to 57 µM), inactives show top-dose activity change, negative = inhibition, most hits filed as inhibitors | HEK-293 ATXN2-luciferase reporter, luminescence, 24 h | AID 1745845 | 360,000 tested, 0.72% active; also: potency is read from the fitted curve at half-maximal effect; % is scaled to controls: 0 for no effect and ±100 for the full control effect; nearly all actives have a fitted effect of over 55% in size
#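 qHTS (up to 57 uM final) was run with 24 h compound exposure of reporter cells at 37 °C. Each well was multiplexed: SteadyGlo luminescence measured ATXN2-luciferase expression after a fluorogenic Gly-Phe-AFC viability readout (25 uM final).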
# Integrin act MD – activators of alpha7 integrin expression for muscular dystrophy | alpha7betagal myoblasts, beta-gal FDG fluorescence, 48 h | Potency, µM (doses to about 38.3 µM), without a hit: at the highest dose activation, actives largely listed as activators | 350,000 tested, 0.064% active | AID 624291;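 also: potency is read from the fitted curve at half-maximal effect; 100% = response of the positive control SU9516; nearly all actives have a fitted effect of over 60% in size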
#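 Alpha7betagal+/- myoblasts (passage 13) were plated 16-24 hr, then exposed to compounds (1:260 dilution of DMSO stock) for 48 hours at 37C. After MPER lysis, β-galactosidase reporter activity was read as FDG fluorescence (ex 480/em 540) after 30 minutes.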
# D3 antag – D3 dopamine receptor (human) antagonism; D3R cells, DiscoveRx beta-arrestin luminescence, antagonist mode; active compounds read low; AID 652054; P35462; max response, negative = inhibition, %; 360,000 tested, 2.5% active; in the data active = max response below about -50%; inconclusive = no clear call, values can overlap the other calls; also: % is scaled to controls: 0 for no effect and ±100 for the full control effect
# Target sequence (P35462 whole entry, looked up): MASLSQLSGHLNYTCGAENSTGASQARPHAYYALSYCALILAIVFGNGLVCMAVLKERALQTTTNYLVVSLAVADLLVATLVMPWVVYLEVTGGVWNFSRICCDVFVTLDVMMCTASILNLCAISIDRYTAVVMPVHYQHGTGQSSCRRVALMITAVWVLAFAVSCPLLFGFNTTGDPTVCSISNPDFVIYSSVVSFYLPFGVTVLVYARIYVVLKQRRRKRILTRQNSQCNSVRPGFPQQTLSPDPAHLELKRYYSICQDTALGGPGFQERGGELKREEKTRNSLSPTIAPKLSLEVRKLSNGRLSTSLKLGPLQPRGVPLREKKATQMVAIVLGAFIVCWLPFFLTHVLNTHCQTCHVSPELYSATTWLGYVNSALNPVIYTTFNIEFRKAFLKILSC
#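 Cells plated overnight at 1500 cells/well, then exposed to library compounds with dopamine controls for 90 minutes at 37 degrees C. DiscoveRx reagent added for 30–60 minutes at room temperature; luminescence read, quantitative HTS format.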
# DRD3 agonist – agonists of human D3 dopamine receptor; D3R DiscoveRx beta-arrestin cells, luminescence, 90 min; max activation, %; 410,000 tested, 0.58% active; in the data active = max activation above about 30%; also: 0% is about no effect
#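 Cells at 1500/well, incubated overnight, then treated with pinned compounds (dopamine as control) for 90 min at 37 degrees C. DiscoveRx reagent added for 30 - 60 minutes at room temperature; luminescence read.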
# S2 tox – cell viability loss in ATXN counter-screen; 400,000 tested, 0.49% active; AID 651635; S2 cells (HEK-293 line with an ATXN2-luciferase reporter) viability, CellTiter-Fluor protease fluorescence, 24 h; Potency, µM (titrated, usually from 56.7 µM), actives largely listed as cytotoxic; also: potency is read from the fitted curve at half-maximal effect; nearly all actives have a fitted effect of over 40% in size
# IL1B secr inh – blocks inflammasome-driven IL-1 beta release | THP-1 LPS/ATP IL-1B secretion, AlphaLISA, 16 h; active compounds read low | activity change, % at 57.5 µM | 360,000 tested, 4.7% active; in the data active = activity change below about -50%; inconclusive = mostly about -30% to -49%; also: % is scaled to controls: 0 for no effect and ±100 for the full control effect
#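 Secreted IL-1B measured by AlphaLISA bead assay after 16 h compound exposure of THP-1 cells; compounds (final up to 57.5 uM) added 1 h before LPS (250 ng/mL) and ATP (1.25 mM) stimulation; lower signal means less secretion.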
# * = called active by the depositor; i = inactive; u = inconclusive; x = no result shown; [ ] = another dose, or the depositor's remark. Shown are actives, neighbours in structure and some others; about 7% of the full set was active somewhere. Unless noted, calls follow the shape of the dose curve; as a rule, active = well fitted curve in the direction sought with a large enough effect; inconclusive = small, poorly fitted or top-dose-only effect, or another doubt; inactive = no such curve, though single readings can be large; an effect the other way counts as inactive or inconclusive.
SMILES,ATXN2 expr inh,Integrin act MD,D3 antag,DRD3 agonist,S2 tox,IL1B secr inh
Cc1cc(C)cc(NS(=O)(=O)CCCS(=O)(=O)Nc2cc(C)cc(C)c2)c1,u,6%,-4,5,u,-81*
NC(Cc1ccc(Cl)cc1)c1csc(Nc2cc(NCCCO)ncn2)n1 (stereo not drawn),u,x,0,0,i,-60*
CCOC(=O)C1=NN(C(=O)c2ccc(C)cc2)C(O)(c2ccc(Cl)cc2)C1 (stereo not drawn),2%,-18%,-57*,-9,i,-1
COc1ccc2c(c1)CO[C@]21O[C@H](CCO)C[C@H](O)[C@H]1O,8%,x,-69*,-12,i,-6
O=C(NCCCN1CCN(c2ccccc2)CC1)c1cc2c(s1)-c1ccccc1OC2,0%,x,x,7,u,x
CSc1ccc(Cn2c(C)c(C(=O)NCc3ccccc3C(F)(F)F)sc2=O)cc1,-7%,x,12,1,u,x
CCN(CC)S(=O)(=O)c1cccc(NC(=O)c2ccc(Br)cc2)c1,-21%,-36%,15,-4,i,-70*
COc1ccc(OCC(O)CN2CCOCC2)cc1 (stereo not drawn),x,1%,11,1,i,24
CSCCC(NS(=O)(=O)c1ccc2c(c1)oc(=O)n2C)C(=O)N1CCN(c2cccc(Cl)c2)CC1 (stereo not drawn),x,x,x,-13,x,x
COc1ccc(NC(=O)C(=O)NCCN2CCN(C(=O)c3ccco3)CC2)cc1,-8%,12%,9,56*,i,9
CCN(CC)C(=O)CSc1nnc(NC(=O)CCc2ccccc2)s1,2%,32%,5,2,i,13
CCOC(=O)c1c(NC(=O)CSc2nnnn2-c2ccc(OC)cc2)sc(C)c1C,-15%,-28%[7.66 µM],33,14,i,-59*
CSc1nc2ccc3nc(NC(=O)c4ccccc4)sc3c2s1,13%,13%,27,3,i,-10
O=C(c1cccs1)N1CCN(c2nc3c(F)cc(F)cc3s2)CC1,-10%,4%,0,4,i,u
Cc1cc(C)nc(-n2nc(C)c(Br)c2Nc2ccc(Br)cc2)n1,-10%,-23%,14,0,i,u
O=C(O)c1ccccc1C(=O)Nc1ccc(-n2ccc(C(F)(F)F)n2)cc1,-9%,-2%,1,-2,i,6
COc1ccc(NC(=O)Nc2ccc(OCc3ccccc3)cc2)cn1,-21%,-34%,-18,-2,i,37
O=S1(=O)C=CC(Nc2cccc(Cl)c2)C1 (stereo not drawn),-24%,-38%,14,5,i,-89*
O=C(N/N=C/c1ccc(O)cc1O)C1CC1,x,23%,-92*,-1,i,3
N#CC1=C(N)C2=CCCC[C@H]2[C@H](c2ccc(Br)cc2)C1(C#N)C#N,-2%,-26%,-19,-13,i,-95*
CCN1C(=O)S/C(=C/c2ccc(Oc3ccc([N+](=O)[O-])cn3)c(OC)c2)C1=O,x,2%,-10,-2,u,13
CC(=O)N(C1=C(Cl)C(=O)c2ccccc2C1=O)C1CCCCC1,u,-39%,-85*,-41,x,-97*
Clc1ccc(CSc2nnc(CNc3cccc(Cl)c3)o2)cc1,-19%,23%,-57*,-21,i,-3
CCc1ccc(NC(=O)Cn2c(=O)n(Cc3ccc4c(c3)OCO4)c(=O)c3oc4ccccc4c32)cc1,x,x,x,0,x,x
CC(=O)c1ccc(NC(=O)Nc2ccccc2)cc1,2%,-5%,4,-1,i,-59*
C(=N\c1nc2ccccc2n1Cc1ccccc1)/c1cccs1,-9%,-17%,12,3,i,-68*
FC(F)Oc1ccc(NC(=S)NC2CCSc3ccccc32)cc1 (stereo not drawn),u,-47%,-27,-11,i,-85*

# Source: PubChem BioAssay
